The nature of experiment [1]: anti-His antibody binders, primary screen, artefact control for SMM control protein annotation, biochemical, small-molecule microarray, 635 nm fluorescence (AID 1128).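 Note: score merges feature fluorescence with signal-to-noise for each printed compound spot.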 To be noted: anti-His Alexa647 antibody binding, higher = more signal.
In experiment [2] the test system is Human papillomavirus type 1a E7 protein (residues 1-88). Put plainly: HPV1a E7 small-molecule binders, primary screen, biochemical, small-molecule microarray, residues 1-88, 635 nm (AID 1129). The conditions noted are these: small-molecule microarray binding, fluorescence 635 nm; higher = more signal.
Experiment [3] deals with Focal adhesion kinase 1 (Homo sapiens) (UniProt Q05397). The experiment in a line: small-molecule microarray binders of FAK, primary screen, biochemical, 635/667 nm fluorescence, BSA, DTT (AID 1130).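 Note: composite of spot emission at 667 nm and signal to noise over triplicate slides.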 To be noted: PTK2 binding, 635 nm fluorescence, higher = more signal.
In experiment [4] the test system is Fibrinogen (Alexa647-labelled). Put plainly: fibrinogen binders on compound microarrays, profiling panel, artefact control for SMM control-protein annotation, biochemical, small-molecule microarray, 635/667 nm fluorescence (AID 1131).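 Note: z-score merges 667 nm fluorescence with per-spot signal-to-noise over triplicate slides.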 The conditions noted are these: fibrinogen-A647 binding fluorescence, higher = more signal.
For experiment [5], the target named is Follistatin (Homo sapiens) (UniProt P19883). The experiment in a line: follistatin binders on small-molecule microarrays, primary screen, biochemical, small-molecule microarray, 635/667 nm fluorescence (AID 1132). The conditions noted are these: FST binding, 635 nm fluorescence, higher = more signal.
Experiment [6] addresses Fibroblast growth factor 2 (Homo sapiens) (UniProt P09038). The experiment in a line: FGF2 binders on small-molecule microarrays, primary screen, biochemical, small-molecule microarray, 635/667 nm fluorescence (AID 1133). To be noted: small-molecule microarray binding, FGF2, fluorescence 635/667; higher = more signal.
The nature of experiment [7]: mitochondrial membrane potential change in A549 cells, profiling panel, cell-based, JC-1 fluorescence, basal, 24 h, 100 nL (AID 1138).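 Note: A549 lung adenocarcinoma cells under basal conditions with no added stimulus; test concentration not given here.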 To be noted: higher = more signal.
The test system of the next experiment is Lefty1. Put plainly: Lefty1 binders on small-molecule microarrays, primary screen, biochemical, small-molecule microarray, 635/667 nm fluorescence (AID 1139). The conditions noted are these: small-molecule microarray binding, fluorescence 635/667; higher = more signal.
The test system of experiment [8] is wheat germ agglutinin (Triticum aestivum), Alexa647-labelled. The experiment in a line: wheat germ agglutinin binders on compound microarrays, profiling panel, artefact control for SMM control-protein annotation, biochemical, small-molecule microarray, 635/667 nm fluorescence (AID 1140).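 Note: score merges 667 nm feature emission with signal to noise over triplicate slides.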 The conditions noted are these: WGA-A647 binding, 635 nm fluorescence, higher = more signal.

For experiment [9], the target named is Luciferin 4-monooxygenase (Photinus pyralis) (UniProt P08659). The experiment in a line: firefly luciferase enzyme inhibitors, primary screen, biochemical, luminescence, purified enzyme, 2006 set (AID 1141).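 Note: cell-free assay with purified firefly luciferase at 100 ng per well in PBS; test concentration not given here.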 To be noted: SteadyGlo luminescence, 30 min, higher = more signal, called active from +8 up or from −8 down.

Activity calls are given as the source filed them.

Our source for the composite z-score and z-score values is PubChem BioAssay.

Chain of Fibroblast growth factor 2 (Homo sapiens) (P09038 whole entry, looked up): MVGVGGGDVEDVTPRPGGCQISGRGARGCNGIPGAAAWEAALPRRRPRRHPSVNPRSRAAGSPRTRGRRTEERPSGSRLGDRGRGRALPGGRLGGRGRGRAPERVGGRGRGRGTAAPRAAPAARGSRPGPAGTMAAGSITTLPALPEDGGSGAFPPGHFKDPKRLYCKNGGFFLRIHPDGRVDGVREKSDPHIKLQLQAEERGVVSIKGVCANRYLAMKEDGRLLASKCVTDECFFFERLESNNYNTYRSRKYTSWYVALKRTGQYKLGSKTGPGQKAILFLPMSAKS
Chain of Luciferin 4-monooxygenase (Photinus pyralis) (P08659 whole entry, looked up): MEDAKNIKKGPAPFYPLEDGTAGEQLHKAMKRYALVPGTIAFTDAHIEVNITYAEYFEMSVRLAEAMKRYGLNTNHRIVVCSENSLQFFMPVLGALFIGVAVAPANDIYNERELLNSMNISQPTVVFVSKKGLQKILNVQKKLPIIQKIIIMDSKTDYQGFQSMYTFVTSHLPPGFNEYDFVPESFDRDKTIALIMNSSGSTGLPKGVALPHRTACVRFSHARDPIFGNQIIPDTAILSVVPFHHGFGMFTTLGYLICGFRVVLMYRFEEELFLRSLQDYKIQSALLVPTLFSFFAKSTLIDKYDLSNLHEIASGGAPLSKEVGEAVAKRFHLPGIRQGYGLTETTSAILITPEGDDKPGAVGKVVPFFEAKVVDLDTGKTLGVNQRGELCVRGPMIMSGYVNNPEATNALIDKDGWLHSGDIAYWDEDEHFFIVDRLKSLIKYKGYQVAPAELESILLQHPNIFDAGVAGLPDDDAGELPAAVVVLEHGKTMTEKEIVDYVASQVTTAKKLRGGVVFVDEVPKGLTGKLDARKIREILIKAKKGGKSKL
Chain of Follistatin (Homo sapiens) (P19883 whole entry, looked up): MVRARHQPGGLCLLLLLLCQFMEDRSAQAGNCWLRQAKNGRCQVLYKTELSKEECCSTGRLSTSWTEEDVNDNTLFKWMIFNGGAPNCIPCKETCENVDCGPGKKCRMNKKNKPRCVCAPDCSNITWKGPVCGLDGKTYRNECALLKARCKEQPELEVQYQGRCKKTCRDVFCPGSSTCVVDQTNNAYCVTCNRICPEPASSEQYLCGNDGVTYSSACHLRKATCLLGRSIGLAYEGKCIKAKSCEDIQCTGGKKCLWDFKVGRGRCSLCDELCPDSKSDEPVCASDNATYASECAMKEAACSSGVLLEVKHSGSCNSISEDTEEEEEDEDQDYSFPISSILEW
Chain of Focal adhesion kinase 1 (Homo sapiens) (Q05397 whole entry, looked up): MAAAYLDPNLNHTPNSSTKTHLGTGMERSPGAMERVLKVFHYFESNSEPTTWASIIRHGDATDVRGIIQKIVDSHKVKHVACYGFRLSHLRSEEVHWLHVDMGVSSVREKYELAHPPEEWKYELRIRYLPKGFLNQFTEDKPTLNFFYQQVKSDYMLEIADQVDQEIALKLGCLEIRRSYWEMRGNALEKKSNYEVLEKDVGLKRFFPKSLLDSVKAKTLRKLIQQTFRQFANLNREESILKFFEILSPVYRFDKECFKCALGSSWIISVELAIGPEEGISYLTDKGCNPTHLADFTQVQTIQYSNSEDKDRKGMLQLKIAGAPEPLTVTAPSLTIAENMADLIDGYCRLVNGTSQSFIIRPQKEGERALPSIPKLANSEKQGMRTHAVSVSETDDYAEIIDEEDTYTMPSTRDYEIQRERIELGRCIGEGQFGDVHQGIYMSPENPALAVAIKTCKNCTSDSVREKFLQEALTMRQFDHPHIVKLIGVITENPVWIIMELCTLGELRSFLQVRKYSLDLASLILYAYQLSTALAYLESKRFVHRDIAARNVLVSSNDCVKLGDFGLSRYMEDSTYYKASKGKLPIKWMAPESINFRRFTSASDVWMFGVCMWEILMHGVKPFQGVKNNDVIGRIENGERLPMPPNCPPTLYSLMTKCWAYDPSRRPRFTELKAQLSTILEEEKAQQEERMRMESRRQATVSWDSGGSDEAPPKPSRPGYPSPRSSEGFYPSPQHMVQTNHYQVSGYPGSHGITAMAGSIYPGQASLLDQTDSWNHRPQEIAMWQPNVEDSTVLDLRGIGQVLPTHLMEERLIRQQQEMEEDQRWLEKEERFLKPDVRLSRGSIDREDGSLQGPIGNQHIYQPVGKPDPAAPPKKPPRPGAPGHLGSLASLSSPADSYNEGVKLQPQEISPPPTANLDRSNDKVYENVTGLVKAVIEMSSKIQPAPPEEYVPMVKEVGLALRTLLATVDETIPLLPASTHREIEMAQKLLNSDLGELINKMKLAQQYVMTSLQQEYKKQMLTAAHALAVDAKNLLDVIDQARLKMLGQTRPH

As to `COc1ccc([Si](C)(C)[C@@H]2[C@@H](CC(=O)N3CCC[C@H]3CO)O[C@]3(C(=O)N(Cc4ccc(N5CCOC5=O)cc4)c4ccccc43)[C@H]2C)cc1`, the composite z-score in experiment [1] turned out to be 1.02; in experiment [2], 0.783; in experiment [3], 0.939; in experiment [4], 0.867; in [5] it was 0.441; in experiment [6] it was 0.672. Besides, the composite z-score turned out to be 0.646 in the experiment with Lefty1 and 0.471 in experiment [8]. Besides, the z-score in [7] is 0.735; in experiment [9], -1.83 (inactive).

In the case of `N#Cc1ccc(NN2C(C(O)C3CC=CCC3)C=CC3C(=O)N(c4ccccc4)C(=O)C32)cc1` (stereo not given), the composite z-score came to 0.118 in experiment [1]; 1.28 in [2]; 0.534 in experiment [3]; 1.02 in experiment [4]; 0.46 in experiment [5]; 1.05 in experiment [6]. The figures for the composite z-score (with Lefty1; in [8]) were 0.361 and 1.36, respectively. In addition, the z-score was 0.0165 in experiment [7] and -0.852 (inactive) in [9].

With `[N-]=[N+]=NCc1ccccc1[C@@H]1OC(c2ccc(OCCCO)cc2)=N[C@]1(Cc1ccccc1N=[N+]=[N-])C(=O)NCC(O)CO` (stereo not given in full), the composite z-score in experiment [1] is 2.76; in experiment [2], 1.2; in experiment [3], 0.955; in experiment [4], 0.911; in experiment [5] it was 1.05; in experiment [6], 1.26. Further, the composite z-score was -0.459 in the experiment on Lefty1 and 1.22 in experiment [8]. Further, the z-score in experiment [7] was 0.637; in experiment [9], -2.1 (inactive).

As to `C[C@@H]1ON(c2ccccc2)[C@H](c2ccccc2)[C@H]1C(=O)O`, the composite z-score came to 0.468 in experiment [1]; 0.212 in experiment [2]; 0.209 in experiment [3]; 0.722 in [4]; 1.3 in experiment [5]; 0.931 in [6]. Moreover, the composite z-score in the experiment with Lefty1 was 0.309; in [8], 0.607. Further, the z-score in experiment [7] is -0.152; in experiment [9], -0.0018 (inactive).

Take `COC(=O)[C@@]1(Cc2ccc(F)cc2)[C@H]2c3cc(C(=O)N4CCCC4)n(Cc4cc(F)cc5c4OCOC5)c3C[C@H]2CN1C(=O)c1ccccc1`: the composite z-score in [1] was 1.93; in experiment [2], -0.0867; in experiment [3], -0.225; in experiment [4], 0.947; in experiment [5] it was 0.906; in [6] it was -0.796. The composite z-score with Lefty1 is 0.348; in [8], 0.755. Besides, the z-score in experiment [7] is 1.8; in [9] it was 2.74 (inactive).

In the case of `COc1ccc([Si](C)(C)[C@@H]2[C@@H](CC(=O)N3Cc4ccccc4C[C@H]3CO)O[C@]3(C(=O)N(Cc4cccc(N5CCOC5=O)c4)c4ccccc43)[C@H]2C)cc1`, the composite z-score in experiment [1] was determined as 1.23; in [2], 0.402; in experiment [3], 0.0975; in experiment [4], 0.0735; in experiment [5], 1.41; in experiment [6], 1.4. For the same molecule, the values for the composite z-score (with Lefty1; in experiment [8]) were 1.54 and -0.244, respectively. Further, the figures for the z-score in experiment [7] and in [9] were -0.661 and 0.274 (inactive), respectively.

With `C=CCOC(=O)[C@H]1[C@@H]2C(=O)O[C@@H](c3ccccc3)[C@@H](c3ccccc3)N2[C@@H](c2ccc(OCCOC(=O)[C@@H]3C[C@@H]4C(=O)N[C@@H](CCCC[N+](C)(C)C)C(=O)N4[C@@H]3c3ccc(O)cc3)cc2)[C@]12C(=O)Nc1ccc(I)cc12`, the composite z-score in experiment [1] stood at 1.08; in experiment [2], 0.377; in experiment [3], 0.898; in experiment [4] it was 0.4; in [5] it was 1.32; in [6], 1.48. For the same molecule, the composite z-score in the experiment with Lefty1 stood at 1.01; in experiment [8] it was 0.422. Also, the z-score in experiment [7] was -1.77; in experiment [9], -2.99 (inactive).

In the case of `CCCNC(=O)[C@@]1(c2ccc([N+](=O)[O-])cc2)CC(=O)N(C(C)C)[C@@H]1c1ccc(CO)cc1`, the composite z-score in [1] is 0.736; in [2], 0.143; in [3], 0.856; in [4], -1.19; in [5], -0.742; in [6] it was -0.914. For the same molecule, the composite z-score with Lefty1 was -0.844; in [8] it was 1.19. In addition, the z-score in experiment [7] was -0.837; in experiment [9], -0.113 (inactive).

`O=C1C[C@@](C(=O)NC2CC2)(c2ccc([N+](=O)[O-])cc2)[C@@H](c2ccc(CO)cc2)N1C1CCCCC1`: the composite z-score in experiment [1] came out at 2.79; in [2], 1.23; in [3], 0.333; in [4], 0.122; in experiment [5], 1.3; in experiment [6], 1.64. In addition, the results for the composite z-score (in the experiment on Lefty1; in [8]) were 0.894 and 0.407, respectively. Besides, the values for the z-score in [7] and in [9] were -0.282 and 0.997 (inactive), respectively.

As to `CO[C@H]1O[C@H](CO)[C@@H](OC(=O)Nc2ccc3c(c2)OCO3)[C@H](OC(=O)Nc2ccccc2-c2ccccc2)[C@H]1OC(=O)Nc1ccccc1-c1ccccc1`, the composite z-score in experiment [1] came to 1.73; in [2], 1.26; in experiment [3], 1.17; in experiment [4] it was 0.435; in experiment [5] it was 0.694; in [6], 0.819. For the same molecule, the composite z-score was -0.152 with Lefty1 and 0.331 in experiment [8]. In addition, the results for the z-score in experiment [7] and in experiment [9] were -0.559 and -1.22 (inactive), respectively.

On to `CCOC(=O)C1=CC[C@@H](c2ccc(OC)cc2)N(S(=O)(=O)c2ccc(C)cc2)[C@H]1c1ccc(C)cc1`, for which the composite z-score in experiment [1] was 1.23; in experiment [2], 1.18; in [3], 0.389; in [4], 0.844; in experiment [5] it was 0.633; in experiment [6], -0.0931. The composite z-score turned out to be 0.333 with Lefty1 and 0.803 in experiment [8]. The figures for the z-score in experiment [7] and in [9] were 3.2 and 1.1 (inactive), respectively.

Regarding `CCOC(=O)C[C@H]1[C@H](OC(=O)Cc2ccc3c(c2)OCO3)[C@@H](NC(=O)c2ccc3ccccc3n2)c2cc(OCCCO)ccc2N1C(=O)Cc1ccc(OC)cc1`, the composite z-score is 0.337 in experiment [1]; 0.672 in experiment [2]; -0.307 in [3]; 0.557 in [4]; 0.72 in [5]; 0.394 in experiment [6]. Further, the composite z-score with Lefty1 stood at 0.577; in experiment [8] it was 0.391. Also, the z-score in experiment [7] is 1.26; in experiment [9], -0.628 (inactive).

As to `CO[C@H]1O[C@H](CO)[C@@H](OC(=O)Nc2ccccc2-c2ccccc2)[C@H](OC(=O)Nc2ccccc2)[C@H]1OC(=O)Nc1ccccc1`, the composite z-score was 1.38 in experiment [1]; 1.29 in experiment [2]; 0.508 in experiment [3]; 0.991 in experiment [4]; 1.3 in experiment [5]; 1.86 in experiment [6]. Besides, the composite z-score in the experiment with Lefty1 is 0.719; in experiment [8], 0.679. Besides, the z-score is -1.06 in experiment [7] and -0.849 (inactive) in experiment [9].

Turning to `O=C1C[C@]2(c3ccc([N+](=O)[O-])cc3)C(=O)N(C3CC3)c3cc(CO)ccc3[C@H]2N1C1CCCCC1`, the composite z-score in experiment [1] is -0.268; in experiment [2], -0.115; in experiment [3], 0.0202; in experiment [4], -0.408; in experiment [5], -0.0193; in experiment [6], 0.173. Also, the figures for the composite z-score (with Lefty1; in experiment [8]) were -0.0446 and 0.0523, respectively. Besides, the z-score in experiment [7] was -0.22; in experiment [9] it was 0.277 (inactive).

On to `COc1ccc([Si](C)(C)[C@H]2[C@H](CCO)O[C@@]3(C(=O)N(Cc4cccc(N5C(=O)c6ccccc6Oc6ccccc65)c4)c4ccccc43)[C@@H]2C)cc1`, for which the composite z-score is 0.551 in [1]; 0.838 in [2]; -0.065 in [3]; 0.327 in experiment [4]; -0.424 in [5]; 0.649 in experiment [6]. In addition, the composite z-score in the experiment with Lefty1 is -0.351; in experiment [8], 0.805. In addition, the results for the z-score in [7] and in experiment [9] were 0.302 and 0.0939 (inactive), respectively.
